Values without a mark were called inactive.

Sequence of NADPH oxidase 4 (Homo sapiens) (Q9NPH5 whole entry, looked up): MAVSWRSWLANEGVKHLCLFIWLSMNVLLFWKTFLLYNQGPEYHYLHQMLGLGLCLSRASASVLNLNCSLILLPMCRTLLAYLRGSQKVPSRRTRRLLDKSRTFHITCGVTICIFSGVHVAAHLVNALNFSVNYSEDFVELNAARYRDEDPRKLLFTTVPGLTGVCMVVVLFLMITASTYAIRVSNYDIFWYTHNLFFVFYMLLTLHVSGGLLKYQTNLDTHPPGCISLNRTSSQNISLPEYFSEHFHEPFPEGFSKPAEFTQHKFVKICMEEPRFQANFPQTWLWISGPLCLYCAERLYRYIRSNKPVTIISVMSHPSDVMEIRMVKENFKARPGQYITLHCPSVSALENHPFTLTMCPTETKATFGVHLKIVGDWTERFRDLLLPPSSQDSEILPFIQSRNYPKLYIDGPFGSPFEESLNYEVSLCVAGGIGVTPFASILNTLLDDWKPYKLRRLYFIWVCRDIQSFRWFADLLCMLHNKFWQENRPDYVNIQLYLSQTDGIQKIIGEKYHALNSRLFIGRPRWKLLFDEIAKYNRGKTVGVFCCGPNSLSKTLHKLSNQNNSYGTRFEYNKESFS

This assay concerns the target NADPH oxidase 4 (Homo sapiens) (UniProt Q9NPH5). The experiment in a line: compounds shifting NOX4 Amplex Red fluorescence – cell-based, HEK293-NOX4, tetracycline-induced, NOX inhibitor project, primary screen (AID 1160). To be noted: HEK293-NOX4, Amplex Red H2O2 fluorescence, 45 min; higher = more signal, called active from +8 up or from −8 down.
As to `COc1cc2c(cc1O)C(C1CC1)N(Cc1cc3c(cc1Br)OCO3)CC2` (stereo not given), the z-score was -3.97.

As to `C=C(CCCC)C(=O)CC[C@H](OC(C)=O)c1cccc(OCCO)c1`, the z-score was -0.766.

Take `C=CC[C@]1(C(=O)N2CCCCC2)N=C(c2ccc(OCCCO)cc2)O[C@H]1c1ccccc1`: the z-score is -0.0137.

Turning to `COCCOC(=O)N1C(=O)[C@@]2(c3cc(C#CCCO)ccc31)[C@H](C(=O)N1CCN(c3ncccn3)CC1)[C@H]1C(=O)O[C@H](c3ccccc3)[C@H](c3ccccc3)N1[C@@H]2c1ccccc1OCCO`, the z-score is 1.29.

For `COCCOC(=O)N1C(=O)[C@@]2(c3cc(C#CCCO)ccc31)[C@H](C(=O)N1CCc3cc(OC)c(OC)cc3C1)[C@H]1C(=O)O[C@H](c3ccccc3)[C@H](c3ccccc3)N1[C@@H]2c1ccc(O)cc1`, the z-score was 0.706.

In the case of `CCCCN1CC=CC23O[C@@H]4/C=C\CCC(C)OC(=O)C4[C@H]2C(=O)N(CCCCCO)[C@@H]3C1=O` (stereo not given in full), the z-score is -0.022.

`C=CCN1C(=O)[C@@]2(O[C@@H](CCO)[C@H]([Si](C)(C)c3ccc(OC)cc3)[C@H]2C)c2cc(NC(=O)c3ccc(OC)cc3)ccc21`: the z-score is -0.905.

With `CC(=O)n1cc(C(O)C2C=CC3C(=O)N(C)C(=O)C3N2Nc2ccccc2)c2ccccc21` (stereo not given), the z-score was -3.46.

Turning to `Cc1ccc(C(C)CC(O)C2C=CC3C(=O)N(c4ccccc4)C(=O)C3N2Nc2ccc([N+](=O)[O-])cc2)o1` (stereo not given), the z-score is -0.521.

With `[N-]=[N+]=NCc1ccccc1[C@H]1OC(c2ccc(OCCCO)cc2)=N[C@@]1(Cc1ccccc1)C(=O)NCc1ccccc1`, the z-score was 0.113.

These data come from PubChem BioAssay.
